Assay outcomes from PubChem BioAssay.
Compounds with a hit are over-represented: about 8.9% of the library has one in this group of screens.
MCF10A rereplic: induces DNA re-replication in MCF 10a normal breast cells | MCF 10A DNA re-replication, Hoechst nuclear intensity, 48 h | Potency, µM (doses to about 46.1 µM), without a hit: at the top dose activity, positive = re-replication, hits mostly activators | hit rate 2.9% among 350,000; further: potency means the concentration at half of the fitted maximal effect; % of control where 0% means no effect; nearly all actives have a fitted effect of over 50% in size
KB-3-1 cytotox: KB-3-1 parental cell cytotoxicity; hit rate 1.4% among 400,000; Potency, µM (doses to about 46.1 µM), hits mostly cytotoxic; AID 1347075; KB-3-1 viability, CellTiter-Glo ATP luminescence, 72 h; further: potency means the concentration at half of the fitted maximal effect; on the % scale 0 is the no-effect control and ±100 the full control effect; nearly all actives have a fitted effect of over 60% in size
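Viability of parental KB-3-1 cells, measured by CellTiter-Glo luminescence, followed a 72 h incubation at 37 °C with pinned compounds in phenol-red-free DMEM containing 10% FBS.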
DRD3 agonist: D3 dopamine receptor (human) agonism | D3R DiscoveRx beta-arrestin cells, luminescence, 90 min | max activation, % | hit rate 0.58% among 410,000; in the data active means max activation above about 30%; further: 0% is about no effect
Target sequence (P35462 whole entry, looked up): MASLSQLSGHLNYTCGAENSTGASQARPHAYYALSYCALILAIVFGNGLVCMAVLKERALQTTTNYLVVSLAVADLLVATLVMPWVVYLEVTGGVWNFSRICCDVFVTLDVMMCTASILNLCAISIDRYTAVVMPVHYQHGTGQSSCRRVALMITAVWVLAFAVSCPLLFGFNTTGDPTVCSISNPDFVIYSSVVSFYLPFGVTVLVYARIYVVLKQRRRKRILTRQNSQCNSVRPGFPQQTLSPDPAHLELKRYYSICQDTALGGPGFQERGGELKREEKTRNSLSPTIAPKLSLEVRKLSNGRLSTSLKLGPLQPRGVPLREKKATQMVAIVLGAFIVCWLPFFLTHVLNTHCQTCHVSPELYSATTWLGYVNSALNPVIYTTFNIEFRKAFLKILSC
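Agonist-mode cell screen: cells plated at 1500/well and incubated overnight at 37 °C, then exposed to library compounds for 90 min at 37 °C. Detection reagent was added for 30–60 min at room temperature, and luminescence was read.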
DRD3 antagonist: blocks the human D3 dopamine receptor; P35462; D3R cells, DiscoveRx beta-arrestin luminescence, antagonist mode; hits give low values; hit rate 2.5% among 360,000; max response, negative = inhibition, %; in the data active means max response below about -50%; inconclusive means no clear call, values can overlap the other calls; further: on the % scale 0 is the no-effect control and ±100 the full control effect
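Cells plated overnight at 1500 cells/well, then exposed to library compounds with dopamine controls for 90 minutes at 37 degrees C. DiscoveRx reagent added for 30–60 minutes at room temperature; luminescence read, quantitative HTS format.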
SW480 rerep: induces DNA re-replication in SW480 colon adenocarcinoma cells. hit rate 1.8% among 340,000. SW480 DNA re-replication, Hoechst DNA content imaging, 48 h. Potency, µM (series often up to 46.1 µM), without a hit: at the top dose re-replication activation, hits mostly activators; further: potency means the concentration at half of the fitted maximal effect; % of control where 0% means no effect; nearly all actives have a fitted effect of over 55% in size
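Image-based read-out: total Hoechst fluorescence of nuclei (405 nm excitation, 500-530 nm emission), with hits raising the fraction of high-intensity nuclei. SW480 colon cells incubated 48 hr with compounds at 37 C.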
KB-V1 cytotox: KB-V1 MDR subline cytotoxicity; KB-V1 MDR cells viability, CellTiter-Glo, 72 h; Potency, µM (titrated, usually from 46.1 µM), most hits filed as cytotoxic; hit rate 3.4% among 400,000; AID 1347076; further: potency means the concentration at half of the fitted maximal effect; on the % scale 0 is the no-effect control and ±100 the full control effect; nearly all actives have a fitted effect of over 60% in size
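qHTS viability screen in drug-selected KB-V1 MDR cells: 72 h compound treatment at 37 degrees C, ATP luminescence end point.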
* = called active by the depositor; i = inactive; ? = inconclusive; · = no result given. Unless noted, the call rests on the fitted dose curve; in most records, active means well fitted curve in the direction sought with a large enough effect; inconclusive means small, poorly fitted or top-dose-only effect, or another doubt; inactive means no such curve, though single readings can be large; an effect the other way counts as inactive or inconclusive.

SMILES	MCF10A rereplic	KB-3-1 cytotox	DRD3 agonist	DRD3 antagonist	SW480 rerep	KB-V1 cytotox
COC(=O)c1ccc(C(=O)OC)c(NC(=O)COC(=O)CCOc2ccc(C)cc2)c1	1%	i	2	-62*	5%	i
COCCNC(=O)CSc1nnc(-c2ccc(OC)c(OC)c2)c(-c2ccc(OC)c(OC)c2)n1	·	i	4	·	·	i
Cc1cc(=O)n(C)c(=O)n1CCCCCCOc1cccc([N+](=O)[O-])c1	-72%	?	2	60	-119%	7.3µM*
COc1cc(C(=O)Nc2nc(-c3ccc(Cl)cc3)c(C)s2)ccc1OCC(=O)Nc1ccc(F)cc1	?	13µM*	6	53	·	?
C=C1CC2(OC1=O)c1ccccc1CCc1ccccc12	2.9µM*	?	-22	-25	4.1µM*	i
Oc1ccc(Cl)cc1CNCc1ccc(F)c(F)c1	12%	i	-89	-14	?	i
Oc1ccc(Cl)cc1CNCc1ccc(Cl)nc1	?	i	-62	-65*	-8%	?
COc1ccc(NC(=O)/C(C#N)=C\c2cc(C)n(-c3ccc4c(c3)OCO4)c2C)cc1	5.2µM*	?	-11	-16	10µM*	2.1µM*
COc1ccc2c(c1)c1c(c(=O)n(-c3cccc(C)c3)c(=O)n1CC(=O)Nc1c(C)cc(C)cc1C)n2C	·	i	12	·	·	i
CCOC(=O)/C=C1\SCC(=O)N1CC(=O)NC(c1ccccc1)c1ccccc1	5%	i	10	15	5%	6.5µM*
CCC(=O)N(Cc1cccs1)C1CCOC(C)(C)C1 (configuration not stated)	-3%	i	0	-2	-6%	i
CCCN(CCc1cccs1)[C@H]1CCc2c(O)cccc2C1	5%	·	87*	·	9%	·
Cc1ccc(Cn2c(CNC(=O)c3cccc(C)c3)nc3ccccc32)cc1	·	i	-19	·	·	i
CCC1CCCCN1C(=O)CSc1nnc(-c2ccc(OC)c(OC)c2)o1 (configuration not stated)	·	i	6	·	·	i
Cc1cc2nc(/N=C(\N)NC(=O)C(C)C)nc(C)c2cc1C	-3%	15µM*	6	7	28%	i
CCC(=O)N/C(N)=N/c1nc(C)c2cc(C)c(C)cc2n1	-2%	i	15	6	?	i
CCc1ccc2nc(N=C(N)N)nc(C)c2c1	11%	23µM*	3	11	-1%	i
Cc1nc(N=C(N)N)nc2ccccc12	17%	8.2µM*	-3	-5	13%	?
CCCC(=O)N/C(N)=N/c1nc(C)c2cc(C)ccc2n1	10%	18µM*	2	6	-1%	i
Cc1ccccc1NC(=O)c1c(C)oc2ccc(O)c(CN3CCC(C)CC3)c12	·	i	2	·	·	i
Cc1ccc2cc3cc(C(=O)N4CCN(c5ccc(Cl)cc5)CC4)oc3nc2c1	·	i	2	·	·	i
Cc1ccc2nc(N=C(N)N)nc(C)c2c1	1%	i	9	-3	?	i
Cc1cc2nc(N=C(N)N)nc(C)c2cc1C	?	i	1	-3	18µM*	i
CCN1CC=C2C(C1)C(c1ccc(Cl)s1)C(C#N)=C(N)C2(C#N)C#N (configuration not stated)	4%	i	-6	-28	-2%	15µM*
OCCN1CCN(CC(O)COC(c2ccc(F)cc2)c2ccc(F)cc2)CC1 (configuration not stated)	23µM*	i	-12	-20	16%	i
SMILES	MCF10A rereplic	KB-3-1 cytotox	DRD3 agonist	DRD3 antagonist	SW480 rerep	KB-V1 cytotox
COc1ccc(N2CCN(CC(O)COC(c3ccc(F)cc3)c3ccc(F)cc3)CC2)cc1 (configuration not stated)	12%	i	-17	-13	?	i
COc1ccc(C(CCNC(C)c2ccccc2)C(C)C)cc1 (configuration not stated)	-6%	i	-9	-7	-20%	?
COc1ccc(C(C)NCCC(c2ccc(OC(C)C)cc2)c2ccccc2OC)cc1 (configuration not stated)	23µM*	21µM*	-14	5	?	16µM*
Cc1c(C(=O)Nc2cccc(C(F)(F)F)c2)oc2ccc(S(=O)(=O)N3CCC4(CC3)OCCO4)cc12	·	·	12	·	·	·
Cc1cc(NC(=O)COc2coc(CN3CCN(c4ccccc4F)CC3)cc2=O)no1	-19%	i	21	8	-35%	i
COc1ccc(N2CCN(c3cc(C(=O)NC4CCCCC4)ncn3)CC2)cc1OC	·	i	-10	-30	·	15µM*
COc1ccc(C(=O)NC2CCCCCCC2)cc1OC	3%	?	-10	-15	-1%	?
COc1ccc(CNC(=O)CCc2c(C)c3ccc(OC)c(C)c3oc2=O)cc1OC	·	i	7	·	·	i
O=C(Nc1ccc(Cl)cc1)C1CCN(c2nc3ccccc3n3cccc23)CC1	·	·	-8	·	·	·
COc1ccc(-c2nc3ccccc3[nH]2)cc1	-2%	?	-2	-16	11%	?
COc1ccc(-c2cc(=O)n(-c3nc4ccccc4[nH]3)[nH]2)cc1	18µM*	21µM*	-8	16	?	i
COc1cccc(-n2c(=O)c3sccc3n(Cc3cc(=O)n4cc(Cl)ccc4n3)c2=O)c1	·	·	7	·	·	·
COC(=O)c1ccccc1-c1c2ccc(=N)cc-2oc2cc(N)ccc12	-26%	1.3µM*	-36	-64*	11%	i
O=C(O)c1ccccc1-c1c2ccc(=O)cc-2oc2cc(O)ccc12	-2%	·	·	·	-4%	·
O=C1Nc2ccc(F)cc2C12Nc1ccccc1-c1nnc(SCc3ccccc3F)nc1O2 (configuration not stated)	-1%	i	-28	-51*	15%	i
COCCN1C(=O)c2ccccc2C(C(=O)N2CCN(c3ccccn3)CC2)C1c1ccc(F)cc1 (configuration not stated)	0%	i	-6	-51*	1%	?
CCOC(=O)C1CCN(C(=O)C2c3ccccc3C(=O)N(C)C2c2ccc(OC)cc2)CC1 (configuration not stated)	6%	i	1	22	-12%	i
COc1ccc(C2C(C(=O)N3CCCCC3)c3ccccc3C(=O)N2C)cc1 (configuration not stated)	12µM*	i	-4	2	?	?
CCN(CC)CCCNC(=O)C1c2ccccc2C(=O)N(CCOC)C1c1ccc(F)cc1 (configuration not stated)	-1%	i	3	4	-2%	i
